In experiment [1] the target is Lysosomal acid glucosylceramidase (Homo sapiens) (UniProt P04062). As to the kind of experiment: Glucocerebrosidase-p2 (AID 348; in the data active means potency below about 10 µM; further: potency means the concentration at half of the fitted maximal effect). Particulars: purified GBA, blue fluorogenic substrate, 40 min. A digest of the protocol:
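Compounds titrated from 0.6 nM upwards against 0.2 nM enzyme in pH 5.9 citric acid/KH2PO4, taurocholate, tween-20; blue fluorogenic substrate 80 uM, 40 min room temperature, stopped and read Ex 365/Em 440 for AC50.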

A short description of experiment [2]: AP1 Signaling Pathway (AID 357).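 Further: ME-180 reporter cells stimulated with EGF at its EC50 level; on the % scale 0 is the no-effect control and ±100 the full control effect.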 To be noted: ME-180 AP-1-bla reporter, EGF-induced, beta-lactamase ratio, 5 h; at 7.69 µM (top of the series) unless noted. A digest of the protocol: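 In this screen, ME-180 cells in Opti-MEM with 0.5% dialyzed FBS received EC50 EGF and compound titrations for 5 h. AP-1 reporter beta-lactamase was detected via CCF4 ratio, giving AC50 for positive and negative modulators.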

In experiment [3] the target is Cytochrome P450 1A2 (Homo sapiens) (UniProt P05177). In words: p450-cyp1a2 (AID 410; calls by dose curve; further: potency means the concentration at half of the fitted maximal effect;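 on activity change, negative = inhibition: -100% = full effect of reference inhibitor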). To be noted: recombinant CYP1A2, luciferin-ME demethylation, luminescence; series mostly up to 11.4 µM. The essentials:
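20nM CYP1A2 with 100uM Luciferin-ME (at Km) in 100mM KPO4; compound preincubated 10 min, NADPH regeneration added, 60 min at room temperature. Luciferin quantified by luminescence after detection reagent; normalized to 57 uM furafylline.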

The target in experiment [4] is Glucocorticoid receptor (Homo sapiens) (UniProt P04150). In words: GR-GFP Redistribution (AID 450;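 active means compounds whose dose series gives a full or clear partial fitted curve of increased nuclear translocation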; further: potency means the concentration at half of the fitted maximal effect). To be noted: U2OS GR-GFP nuclear translocation, laser cytometry, 2 h.
For experiment [5] the target is unchanged. As to the kind of experiment: GR-EFC Redistribution (AID 451; calls by dose curve; further: potency means the concentration at half of the fitted maximal effect). Particulars: CHO-K1 GR-EFC translocation, beta-gal luminescence, 2 h. The essentials:
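CHO-K1 cells stably expressing nuclear-localized β-gal enzyme acceptor and GR fused C-terminally to the enzyme donor fragment; ligand-driven nuclear translocation restores β-gal by complementation. Compounds titrated up to 46 uM final, 2 h at 37 °C; luminescence read.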

In experiment [6] the target is Mitogen-activated protein kinase 10 (Mus musculus) (UniProt Q61831). In words: JNK3 AlphaScreen Assay (AID 530).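 Further: kinase came from lysate of stimulated human HepG2 cells; signal reports phosphorylation of biotinylated GST-cJun 1-79 at Ser73 with 10 µM ATP; on the % scale 0 is the no-effect control and ±100 the full control effect.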 Particulars: JNK3 lysate, c-Jun phosphorylation; series mostly up to 11.4 µM. The essentials:
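Inhibitors reduce antibody binding to phosphorylated biotin-cJun, lowering AlphaScreen luminescence. Lysates from HepG2 cells pre-activated by IL-1beta plus TNF-alpha supplied JNK3; compounds were titrated.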

Experiment [7] has as its target 3',5'-cyclic-AMP phosphodiesterase 4B (Homo sapiens) (UniProt Q07343). As to the kind of experiment: qHTS Assay for Inhibitors of PDE-IV (AID 607; active means well fitted activation curve with a large enough effect in the main read-out, with a control signal flat, not every such curve was filed as active; further: % of control where 0% means no effect). Particulars: HEK293 ACTOne CNG channel cells, membrane potential fluorescence; series mostly up to 22.9 µM. The essentials:
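ACTOne HEK293 cells carry a modified cAMP-gated CNG channel and express endogenous PDE4; plated 1000 cells/well, compounds up to 22.9 uM final. Membrane-potential dye fluorescence (ex 535/em 590) was read; parental cells received 10 uM forskolin + 100 uM RO 20-1724.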
Background: Quantitative high-throughput screening tests each substance at several concentrations.

Experiment [8] has as its target Cytochrome P450 3A4 (Homo sapiens) (UniProt P08684). In words: qHTS Assay for Inhibitors and Substrates of Cytochrome P450 3A4 (AID 884; active means well fitted curve in the direction sought with a large enough effect; an effect the other way counts as inactive or inconclusive; further: potency means the concentration at half of the fitted maximal effect; nearly all actives have a fitted effect of over 50% in size). Particulars: recombinant CYP3A4, Luciferin-PPXE luminescence; series mostly up to 57.1 µM. A digest of the protocol: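 20 nM human CYP3A4 with 25 uM Luciferin-PPXE (at KM) in 200 mM KPO4, preincubated 10 min with compound; NADPH regeneration started a 60 min RT reaction. Luciferin detected by luminescence, normalized to 57 uM ketoconazole as full inhibition.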

For experiment [9] the target is unchanged. As to the kind of experiment: qHTS Assay for Activators of Cytochrome P450 3A4 (AID 885; active means well fitted curve in the direction sought with a large enough effect; an effect the other way counts as inactive or inconclusive; further: nearly all actives have a fitted effect of over 65% in size). Particulars: recombinant CYP3A4, Luciferin-PPXE luminescence, 60 min; series mostly up to 11.4 µM. The essentials:
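20nM CYP3A4 + 25uM Luciferin-PPXE (=KM), 200mM KPO4; cpd 10 min RT; NADPH regen, 60 min RT; stop w/ detection buffer, 20 min; luminescence. Normalized to 57 uM ketoconazole.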

Experiment [10] deals with Cytochrome P450 2D6 (Homo sapiens) (UniProt P10635). As to the kind of experiment: qHTS Assay for Inhibitors and Substrates of Cytochrome P450 2D6 (AID 891; active means well fitted curve in the direction sought with a large enough effect; an effect the other way counts as inactive or inconclusive; further: potency means the concentration at half of the fitted maximal effect; nearly all actives have a fitted effect of over 60% in size). Particulars: recombinant CYP2D6, luciferin-ME EGE luminescence; series mostly up to 11.4 µM. A digest of the protocol: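 Human CYP2D6 (5 nM) with 30 uM Luciferin-ME EGE (at Km) in 100 mM KPO4, compound preincubated 10 min, then NADPH regeneration system for 60 min at room temperature. Luciferin read by luminescence; normalized to 1.43 uM quinidine.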

The target in experiment [11] is Cytochrome P450 2C19 (Homo sapiens) (UniProt P33261). In words: qHTS Assay for Inhibitors and Substrates of Cytochrome P450 2C19 (AID 899; active means well fitted curve in the direction sought with a large enough effect; an effect the other way counts as inactive or inconclusive; further: potency means the concentration at half of the fitted maximal effect; nearly all actives have a fitted effect of over 60% in size). Particulars: recombinant CYP2C19, luciferin-H EGE luminescence; series mostly up to 11.4 µM. A digest of the protocol: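 NADPH-dependent conversion of Luciferin-H EGE (10uM, at KM) by 5nM enzyme in 50mM KPO4, 60 min at 37C following 10 min compound preincubation. Stopped with luciferin detection buffer; luminescence read after 20 min.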

The nature of experiment [12]: NFAT Signaling Pathway (AID 444).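 Further: carbachol stimulus at about its EC50 of 1 µM final; on the % scale 0 is the no-effect control and ±100 the full control effect.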 Particulars: Jurkat NFAT-bla M1, carbachol, beta-lactamase ratio, 5 h. The essentials: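 Jurkat cells carrying an NFAT-driven β-lactamase reporter and co-transfected muscarinic M1 receptor were treated with compound plus carbachol (1 uM final, an EC50 level) for 5 h at 37 °C. CCF4 loading followed for 1 h at RT; 460/530 nm ratio gave %activity.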

The nature of experiment [13]: Stat Signaling Pathway (AID 446).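 Further: ME-180 cervical cancer cells given 40 pM IL-6 alongside compound; SIE-controlled beta-lactamase reporter measured as 460/530 nm FRET emission ratio; on the % scale 0 is the no-effect control and ±100 the full control effect.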 Particulars: ME-180 SIE beta-lactamase reporter, IL-6 stimulated, 5 h. A digest of the protocol: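 ME-180 SIE-bla cells; overnight plating; cpd + IL-6 40 pM, 5 h, 37 C; LiveBLAzer 2.5 h RT; 460/530 nm emission ratio. Normalized to 300 pM IL-6 and 125 nM JAK inhibitor controls.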
Experiment [14] deals with Guanine nucleotide-binding protein G(i) subunit alpha-1 (Homo sapiens) (UniProt P63096). As to the kind of experiment: qHTS Assay for Inhibitors of RGS12 GoLoco Motif Activity (Green Fluorophore) (AID 879; active means well fitted curve in the direction sought with a large enough effect; an effect the other way counts as inactive or inconclusive;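 further: 0% = labeled peptide with Gαi1 and full inhibition = labeled peptide alone without protein; negative values mean loss of peptide binding seen as reduced polarization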). Particulars: Galphai1/FITC-RGS12 GoLoco peptide, fluorescence polarization; series mostly up to 57.1 µM. A digest of the protocol: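 Fluorescence polarization assay: 50 nM Gαi1 with 10 nM FITC-labeled RGS12 GoLoco peptide in 10 mM Tris pH 7.5, 150 mM NaCl, 0.1 mM GDP, 0.05% NP40, 10 min at room temperature with compound.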

Experiment [15] in a line: qHTS Assay for Identification of Small Molecule Agonists for Thrombopoietin (TPO) Signaling Pathway (AID 917; active means well fitted curve in the direction sought with a large enough effect; an effect the other way counts as inactive or inconclusive; further: on the % scale 0 is the no-effect control and ±100 the full control effect). To be noted: TPO signaling pathway reporter cells, agonist qHTS, stimulated with TPO at its EC50; series mostly up to 38.5 µM. The essentials: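 We measured Glycoprotein IIb promoter–luciferase output in IL-3-starved Ba/F3 murine cells expressing the human TPO receptor after 24 hrs at 37 C with compounds and 26 pM TPO.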

In experiment [16] the target is Muscarinic acetylcholine receptor M1 (Rattus norvegicus) (UniProt P08482). As to the kind of experiment: qHTS Assay for Antagonists of Acetylcholine Muscarinic M1 Receptor: Kinetic Measurement of Intracellular Calcium Response (AID 943; active means well fitted curve in the direction sought with a large enough effect; an effect the other way counts as inactive or inconclusive; further: nearly all actives have a fitted effect of over 75% in size). To be noted: M1-expressing cells, kinetic intracellular calcium fluorescence; series mostly up to 35.3 µM. The essentials:
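CHO cells expressing rat M1 receptor, Fluo-4 loaded, preincubated 10 min with compound, then stimulated with EC80 carbachol (100 nM final). Kinetic calcium fluorescence over 4 min; response taken as peak over basal signal.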

For experiment [17] the target is unchanged. In words: qHTS Assay for Antagonists of Acetylcholine Muscarinic M1 Receptor: Measurement of IP-One Response (AID 944; active means well fitted curve in the direction sought with a large enough effect; an effect the other way counts as inactive or inconclusive; further: nearly all actives have a fitted effect of over 75% in size). To be noted: CHO-M1 cells, IP-One HTRF, antagonist mode; series mostly up to 46.1 µM. The essentials:
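CHO cells stably expressing rat M1, pretreated 10 min with compound, then stimulated 30 min with carbachol at EC80 (200 nM) in LiCl-containing buffer pH 7.4; IP1 accumulation read by HTRF competition (665/620 nm).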

Experiment [18] addresses Pyruvate kinase (Leishmania mexicana) (UniProt Q27686). In words: qHTS Validation Assay for Inhibitors of Leishmania Mexicana Pyruvate Kinase (AID 945; active means well fitted curve in the direction sought with a large enough effect; an effect the other way counts as inactive or inconclusive;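 further: 0% = DMSO only neutral control wells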). To be noted: purified L. mexicana pyruvate kinase, enzyme activity, E451W mutant enzyme; series mostly up to 57.5 µM. A digest of the protocol:
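Eight-point qHTS titrations in triplicate, data normalized to DMSO neutral control. Reaction: 0.2 nM LmPYK E451W mutant, 0.5 mM PEP, 0.1 mM ADP, 7 mM MgCl2, pH 7.2, one hour at room temperature; luminescent ATP detection.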

Experiment [19] has as its target Pyruvate kinase PKM (Homo sapiens) (UniProt P14618). As to the kind of experiment: qHTS Assay for Activators of Human Muscle Pyruvate Kinase (AID 954; active means well fitted curve in the direction sought with a large enough effect, not every such curve was filed as active;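 further: 0% = uninhibited enzyme and -100% = no enzyme or full thiadiazolimine inhibition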). Particulars: purified human muscle pyruvate kinase, luciferase-coupled luminescence, 1 h; series mostly up to 57.5 µM. The essentials:
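Luminescence from a luciferase ATP-detection/stop reagent reported PKM2 activity. Reactions contained 0.1 nM purified human enzyme, 0.5 mM PEP, 0.1 mM ADP and 7 mM MgCl2 at pH 7.2, run 1 h at RT.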

The target in experiment [20] is Alpha-galactosidase A (Homo sapiens) (UniProt P06280). In words: Counterscreen for Glucocerebrosidase Inhibitors: qHTS Assay for Human alpha-Galactosidase at pH 4.5 (AID 992; active means well fitted curve in the direction sought with a large enough effect; an effect the other way counts as inactive or inconclusive; further: 0% is about no effect). Particulars: purified enzyme, fluorogenic substrate; series mostly up to 76.9 µM. The essentials: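 Enzyme at 2 nM final was combined with compound (0.7 nM to 77 uM) and 80 uM 4-methylumbelliferyl alpha-D-galactopyranoside in 50 mM citric acid, 0.005% Tween-20, pH 4.5. After 20 min at room temperature, fluorescence was read (Ex 365/Em 440 nm); AC50 came from Hill fits.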

Experiment [21] has as its target alpha-glucosidase (Oryza sativa, rice) (UniProt Q653V4). As to the kind of experiment: Counterscreen for Glucocerebrosidase Inhibitors: qHTS Assay for Rice alpha-Glucosidase at pH 5.0 (AID 997; active means well fitted curve in the direction sought with a large enough effect; an effect the other way counts as inactive or inconclusive;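 further: 0% = full activity with enzyme and -100% = basal without enzyme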). To be noted: rice alpha-glucosidase enzyme activity; series mostly up to 76.9 µM. A digest of the protocol:
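Rice alpha-glucosidase (4 nM final) with 400 uM 4-methylumbelliferyl-alpha-D-glucopyranoside in citrate buffer pH 5.0, 20 min at room temperature, stopped at pH 10; fluorescence 365/440 nm, compounds 0.7 nM–77 uM, AC50 from Hill fits.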
On the technique in general: A counterscreen serves to expose hits that act by an unwanted route or on another target.

Values joined by “and” are separate entries in the source; they are usually repeats but may differ in a detail not shown here. Equal entries are not always repeated. Unmarked numbers belong to inactive results. Inconclusive results are not listed. Active and inactive are the calls of the source. Unless noted, the call rests on the fitted dose curve; in most records, active means well fitted curve in either direction with a large enough effect (not every such curve was filed as active); inconclusive means small, poorly fitted or top-dose-only effect, or another doubt; inactive means flat fitted curve, though single readings scatter.

Cytochrome P450 3A4 (Homo sapiens), sequence (P08684 whole entry, looked up): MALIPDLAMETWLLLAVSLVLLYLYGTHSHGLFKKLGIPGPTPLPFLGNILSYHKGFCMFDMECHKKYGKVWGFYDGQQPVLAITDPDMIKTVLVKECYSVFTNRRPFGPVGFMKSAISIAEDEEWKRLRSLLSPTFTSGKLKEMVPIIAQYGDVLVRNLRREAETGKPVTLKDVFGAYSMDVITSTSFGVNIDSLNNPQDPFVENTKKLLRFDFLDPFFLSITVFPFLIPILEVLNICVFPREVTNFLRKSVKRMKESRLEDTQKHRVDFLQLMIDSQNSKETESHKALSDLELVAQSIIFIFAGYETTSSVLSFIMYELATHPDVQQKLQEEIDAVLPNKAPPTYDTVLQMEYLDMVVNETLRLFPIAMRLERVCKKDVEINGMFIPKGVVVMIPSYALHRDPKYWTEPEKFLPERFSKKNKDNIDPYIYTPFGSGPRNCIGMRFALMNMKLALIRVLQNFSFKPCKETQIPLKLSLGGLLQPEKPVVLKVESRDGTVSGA
Lysosomal acid glucosylceramidase (Homo sapiens), sequence (P04062 whole entry, looked up): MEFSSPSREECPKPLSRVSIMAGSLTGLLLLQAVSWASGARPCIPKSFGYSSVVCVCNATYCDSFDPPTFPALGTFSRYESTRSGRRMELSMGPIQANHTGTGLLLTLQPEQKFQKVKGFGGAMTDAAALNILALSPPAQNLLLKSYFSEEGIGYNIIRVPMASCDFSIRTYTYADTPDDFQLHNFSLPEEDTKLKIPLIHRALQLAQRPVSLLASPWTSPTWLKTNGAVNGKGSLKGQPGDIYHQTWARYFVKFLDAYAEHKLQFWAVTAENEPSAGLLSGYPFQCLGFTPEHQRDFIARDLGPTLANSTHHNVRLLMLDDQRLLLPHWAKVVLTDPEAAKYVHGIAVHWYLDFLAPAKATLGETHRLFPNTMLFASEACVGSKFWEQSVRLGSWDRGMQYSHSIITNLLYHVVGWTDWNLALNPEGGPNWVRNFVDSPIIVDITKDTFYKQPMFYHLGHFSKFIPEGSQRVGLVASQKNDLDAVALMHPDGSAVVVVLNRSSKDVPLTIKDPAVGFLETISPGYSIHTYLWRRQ
3',5'-cyclic-AMP phosphodiesterase 4B (Homo sapiens), sequence (Q07343 whole entry, looked up): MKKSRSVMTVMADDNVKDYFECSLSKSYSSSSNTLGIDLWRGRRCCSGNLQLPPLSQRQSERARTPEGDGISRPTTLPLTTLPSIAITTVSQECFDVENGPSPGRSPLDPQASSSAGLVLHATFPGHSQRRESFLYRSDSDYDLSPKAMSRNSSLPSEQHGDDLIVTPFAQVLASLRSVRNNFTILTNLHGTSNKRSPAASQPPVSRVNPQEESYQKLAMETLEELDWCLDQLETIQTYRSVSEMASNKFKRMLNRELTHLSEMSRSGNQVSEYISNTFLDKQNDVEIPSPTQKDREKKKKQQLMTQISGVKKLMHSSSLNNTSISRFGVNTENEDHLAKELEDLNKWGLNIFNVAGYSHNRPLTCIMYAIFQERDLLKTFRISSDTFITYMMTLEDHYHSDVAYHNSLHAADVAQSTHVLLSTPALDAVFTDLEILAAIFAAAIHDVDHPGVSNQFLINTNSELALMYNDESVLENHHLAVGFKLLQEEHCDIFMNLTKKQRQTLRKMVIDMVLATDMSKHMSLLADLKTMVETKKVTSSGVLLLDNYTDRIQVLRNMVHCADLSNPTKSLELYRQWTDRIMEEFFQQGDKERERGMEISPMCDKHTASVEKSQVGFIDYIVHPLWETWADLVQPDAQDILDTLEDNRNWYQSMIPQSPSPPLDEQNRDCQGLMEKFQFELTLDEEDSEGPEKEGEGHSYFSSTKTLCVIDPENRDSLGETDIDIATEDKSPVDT
Cytochrome P450 1A2 (Homo sapiens), sequence (P05177 whole entry, looked up): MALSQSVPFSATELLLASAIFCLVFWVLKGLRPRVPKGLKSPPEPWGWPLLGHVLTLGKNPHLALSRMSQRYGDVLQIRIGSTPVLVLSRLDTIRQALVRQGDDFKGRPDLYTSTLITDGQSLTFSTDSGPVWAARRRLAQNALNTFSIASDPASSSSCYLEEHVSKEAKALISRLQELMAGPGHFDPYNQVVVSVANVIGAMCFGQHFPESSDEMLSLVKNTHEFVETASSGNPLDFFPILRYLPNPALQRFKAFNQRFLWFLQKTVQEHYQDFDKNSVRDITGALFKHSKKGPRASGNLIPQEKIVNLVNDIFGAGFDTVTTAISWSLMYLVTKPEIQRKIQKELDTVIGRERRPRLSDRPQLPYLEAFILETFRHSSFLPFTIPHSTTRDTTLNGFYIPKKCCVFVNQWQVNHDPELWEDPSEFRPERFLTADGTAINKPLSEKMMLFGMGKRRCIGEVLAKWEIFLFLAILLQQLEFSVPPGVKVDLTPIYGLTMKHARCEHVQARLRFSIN
Glucocorticoid receptor (Homo sapiens), sequence (P04150 whole entry, looked up): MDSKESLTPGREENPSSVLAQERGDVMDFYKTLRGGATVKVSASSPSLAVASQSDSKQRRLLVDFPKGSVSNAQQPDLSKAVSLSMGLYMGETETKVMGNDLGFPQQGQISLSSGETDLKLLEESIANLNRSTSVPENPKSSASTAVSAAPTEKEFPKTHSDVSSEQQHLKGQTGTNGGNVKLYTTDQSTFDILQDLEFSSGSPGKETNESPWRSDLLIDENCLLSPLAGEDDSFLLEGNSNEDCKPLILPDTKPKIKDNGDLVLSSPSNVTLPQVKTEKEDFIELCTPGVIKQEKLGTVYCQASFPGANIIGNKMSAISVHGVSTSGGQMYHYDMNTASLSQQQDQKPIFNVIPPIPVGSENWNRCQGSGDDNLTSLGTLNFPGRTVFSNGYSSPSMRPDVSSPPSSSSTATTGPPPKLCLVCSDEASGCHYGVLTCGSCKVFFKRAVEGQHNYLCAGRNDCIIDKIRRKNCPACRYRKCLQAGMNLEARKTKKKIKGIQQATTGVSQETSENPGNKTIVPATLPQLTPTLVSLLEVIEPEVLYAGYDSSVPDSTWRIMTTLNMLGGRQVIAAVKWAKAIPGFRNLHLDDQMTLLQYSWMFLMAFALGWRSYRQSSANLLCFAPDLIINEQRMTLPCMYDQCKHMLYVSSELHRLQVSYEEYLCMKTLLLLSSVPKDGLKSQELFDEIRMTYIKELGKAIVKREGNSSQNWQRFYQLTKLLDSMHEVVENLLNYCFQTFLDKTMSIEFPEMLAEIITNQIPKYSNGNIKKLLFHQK
Cytochrome P450 2C19 (Homo sapiens), sequence (P33261 whole entry, looked up): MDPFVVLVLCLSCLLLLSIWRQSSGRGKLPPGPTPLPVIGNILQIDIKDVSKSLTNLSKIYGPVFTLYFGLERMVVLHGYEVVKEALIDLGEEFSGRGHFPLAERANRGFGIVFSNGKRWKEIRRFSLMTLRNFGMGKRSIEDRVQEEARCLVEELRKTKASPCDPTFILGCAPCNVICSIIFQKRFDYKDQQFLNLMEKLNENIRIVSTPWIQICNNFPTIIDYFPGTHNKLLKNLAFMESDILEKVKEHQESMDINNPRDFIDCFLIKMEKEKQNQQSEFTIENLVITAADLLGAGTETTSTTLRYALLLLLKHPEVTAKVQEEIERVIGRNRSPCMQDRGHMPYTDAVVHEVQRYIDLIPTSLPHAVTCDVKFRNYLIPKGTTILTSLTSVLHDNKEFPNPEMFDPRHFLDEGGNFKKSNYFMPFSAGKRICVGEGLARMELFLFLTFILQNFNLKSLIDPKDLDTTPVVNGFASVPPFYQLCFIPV
Muscarinic acetylcholine receptor M1 (Rattus norvegicus), sequence (P08482 whole entry, looked up): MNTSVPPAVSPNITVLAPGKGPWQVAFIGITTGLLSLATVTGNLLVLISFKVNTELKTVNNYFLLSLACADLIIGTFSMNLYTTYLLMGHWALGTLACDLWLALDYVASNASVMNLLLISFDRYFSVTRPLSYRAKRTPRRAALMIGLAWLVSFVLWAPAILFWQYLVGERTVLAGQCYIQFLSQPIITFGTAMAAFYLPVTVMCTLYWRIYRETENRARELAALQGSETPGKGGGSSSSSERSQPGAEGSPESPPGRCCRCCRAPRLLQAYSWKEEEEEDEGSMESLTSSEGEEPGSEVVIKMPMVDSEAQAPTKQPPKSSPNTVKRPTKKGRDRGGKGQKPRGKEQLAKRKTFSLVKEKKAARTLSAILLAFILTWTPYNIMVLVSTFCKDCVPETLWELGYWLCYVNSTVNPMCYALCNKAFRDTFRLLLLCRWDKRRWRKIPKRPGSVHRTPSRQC
Cytochrome P450 2D6 (Homo sapiens), sequence (P10635 whole entry, looked up): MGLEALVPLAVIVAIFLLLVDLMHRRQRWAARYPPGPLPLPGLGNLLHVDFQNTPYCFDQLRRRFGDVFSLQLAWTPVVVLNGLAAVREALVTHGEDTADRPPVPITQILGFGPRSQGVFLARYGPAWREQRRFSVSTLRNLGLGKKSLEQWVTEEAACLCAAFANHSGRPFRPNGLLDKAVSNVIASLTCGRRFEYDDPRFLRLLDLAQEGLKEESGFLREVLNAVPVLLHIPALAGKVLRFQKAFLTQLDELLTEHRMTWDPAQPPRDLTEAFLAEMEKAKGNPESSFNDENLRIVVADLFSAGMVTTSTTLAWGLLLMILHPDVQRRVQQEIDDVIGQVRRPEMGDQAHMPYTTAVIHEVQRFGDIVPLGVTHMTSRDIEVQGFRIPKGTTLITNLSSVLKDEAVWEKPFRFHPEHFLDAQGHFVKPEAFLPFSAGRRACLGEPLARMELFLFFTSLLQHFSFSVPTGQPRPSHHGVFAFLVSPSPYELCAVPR
Pyruvate kinase (Leishmania mexicana), sequence (Q27686 2-499 E452W): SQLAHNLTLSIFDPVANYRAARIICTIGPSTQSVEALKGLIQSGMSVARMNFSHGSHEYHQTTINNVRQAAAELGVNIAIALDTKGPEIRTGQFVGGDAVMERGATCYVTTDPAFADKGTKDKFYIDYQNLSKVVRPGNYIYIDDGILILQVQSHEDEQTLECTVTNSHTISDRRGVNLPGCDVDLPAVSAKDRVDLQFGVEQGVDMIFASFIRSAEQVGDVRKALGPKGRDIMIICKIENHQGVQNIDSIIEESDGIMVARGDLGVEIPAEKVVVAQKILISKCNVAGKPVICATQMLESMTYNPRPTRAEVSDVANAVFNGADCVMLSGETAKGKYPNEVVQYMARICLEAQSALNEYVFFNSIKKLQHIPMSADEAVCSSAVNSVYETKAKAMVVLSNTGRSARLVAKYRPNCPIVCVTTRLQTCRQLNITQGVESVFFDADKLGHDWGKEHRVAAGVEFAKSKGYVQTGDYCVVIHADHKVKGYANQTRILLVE

Take `O=C(O)[C@@H]1[C@H](C(=O)O)[C@H]2C(=O)C=C[C@H]1N2Cc1ccccc1`: the values for the Potency in experiment [1], in experiment [4] and in experiment [5] were greater than 11.4 µM, greater than 46 µM and greater than 9.22 µM, respectively. For the same compound, the activity change, negative = inhibition in [2] was -5.73%; in experiment [3], -3.9% [at 2.29 µM]. The Potency entry in experiment [6] and in [7] was “inactive” throughout.

As to `CC(C)c1cc(C(F)(F)F)nc(NNc2nc(C(C)C)cc(C(F)(F)F)n2)n1`, the Potency is greater than 11.4 µM in [1]; greater than 46 µM in experiment [4]; greater than 9.22 µM in experiment [5]; 3.16 µM (active) in experiment [8]; 0.126 µM (active) in experiment [10]; 2.51 µM (active) in experiment [11]. Also, the activity change, negative = inhibition in experiment [2] is -11.8%. Also, the Potency entry in [3], in experiment [6], in experiment [7] and in experiment [9] was “inactive” in each case.

In the case of `CCOC(=O)c1c2c(n3ccccc13)C(=O)c1ccccc1C2=O`, the Potency was greater than 11.4 µM in experiment [1], 0.1 µM (active) in experiment [3], greater than 46 µM in [4] and greater than 9.22 µM in experiment [5]. In experiment [2], the activity change, negative = inhibition is 19.9%. Moreover, the Potency entry in [7] and in [9] was “inactive” in each case.

For `O=[N+]([O-])c1ccc([C@@H](Nc2ccccc2)c2ccc3cccnc3c2O)cc1`, the Potency was greater than 11.4 µM in experiment [1], greater than 46 µM in experiment [4], greater than 9.22 µM in experiment [5] and 3.98 µM (active) in experiment [11]. For the same compound, the values for the activity change, negative = inhibition in experiment [2] and in experiment [3] were -13.7% and -21.3% [at 2.29 µM], respectively. Also, the Potency entry in experiment [6] and in experiment [7] was “inactive” each time.

In the case of `C[C@H](Oc1ccc(Oc2cnc3ccc(Cl)cc3n2)cc1)C(=O)O`, the Potency was greater than 11.4 µM in [1]; greater than 46 µM in experiment [4]; > 46 µM and > 9.22 µM in experiment [5]. Further, the activity change, negative = inhibition in [2] is -24.4% [at 38 µM]; in experiment [12] (at 7.69 µM (top of the series)), 8.25%; in experiment [12] (at 38 µM (top of the series)), 7.14%. The activity, negative = inhibition in [13] (at 7.69 µM (top of the series)) was -19.5%; in experiment [13] (at 38 µM (top of the series)) it was -10.1%. Besides, the Potency result in experiment [6], in [7], in experiment [16], in [17] and in [21] was “inactive” in each case. The compound was classed as inactive in experiment [14], in experiment [15], in experiment [18], in experiment [19] and in experiment [20].

For the origin of these results see PubChem BioAssay (NCATS).
